From PubChem
FMDV antiviral: blocks foot and mouth disease virus; FMDV antiviral cell-based qHTS; Potency, µM (series often up to 57.9 µM), for inactives: at the top dose activity change, negative = inhibition, hits mostly inhibitors; 410,000 tested, 1.2% active; calls by dose curve; tested in HEK293T cells; also: read-out not given here; nearly all actives have a fitted effect of over 45% in size
Sm TGR inh: inhibitors of Schistosoma mansoni thioredoxin glutathione reductase. Q962Y6. purified TGR, DTNB reduction, TNB absorbance 405 nm. Potency, µM (series often up to 114 µM), without a hit: top-dose activity change, negative = inhibition, hits mostly inhibitors. 360,000 tested, 3% active. AID 485364; also: nearly all actives have a fitted effect of over 60% in size
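TGR 20 nM + NADPH 100 uM (dispensed conc.), cpd preinc 15 min RT; start with NADPH (500 uM addition) then DTNB (15 mM addition). Kinetic TNB absorbance, 405 nm filter. Four-parameter Hill fit across titration.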
Tb PYK inh: T. brucei pyruvate kinase inhibition; Potency, µM (titrated, usually from 76.8 µM), for the others: top-dose activity, negative = inhibition, most hits filed as inhibitors; 410,000 tested, 0.12% active; AID 624173; TbPYK enzyme, Kinase-Glo Plus ATP luminescence, 45 min; also: nearly all actives have a fitted effect of over 50% in size
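Assay buffer: 50 mM TEA pH 7.2, 100 mM KCl, 10 mM MgCl2, 0.05% BSA, 0.01% Tween-20. Pyruvate kinase from T. brucei plus substrate met compound, then ADP (130 uM final). Luminescence was read post 45 min RT.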
RE007 growth inh: less growth of the S. pombe RE007 Vpr strain; S. pombe RE007 Vpr strain, BacTiter-Glo ATP luminescence, 24 h; 360,000 tested, 0.21% active; Potency, µM (highest dose often 92.2 µM), for the others: top-dose activity change, negative = less growth, most hits filed as inhibitors; AID 651644; active = well fitted falling curve with a large enough effect; inconclusive = small, poorly fitted or top-dose-only effect; inactive = no such curve, though single readings can be large or run the other way; also: nearly all actives have a fitted effect of over 50% in size
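Fission yeast strain RE007, carrying one chromosomally integrated HIV-1 vpr copy, was seeded at OD 0.01 in PMG+AL medium with 23 nL pinned compound. After 24 h at 30 °C and 99% humidity, viability was read by BacTiter-Glo luminescence.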
* hit, by the source's call; ? = inconclusive; / = no result given; [ ] = dose if it differs, or a comment. A selection: hits, their analogues and other compounds. The true share with any hit is near 3.7%. Unless noted, calls follow the shape of the dose curve; as a rule, active = well fitted curve in the direction sought with a large enough effect; inconclusive = small, poorly fitted or top-dose-only effect, or another doubt; inactive = no such curve, though single readings can be large; an effect the other way counts as inactive or inconclusive. % is scaled to controls: 0 for no effect and ±100 for the full control effect; potency is read from the fitted curve at half-maximal effect.

SMILES | FMDV antiviral | Sm TGR inh | Tb PYK inh | RE007 growth inh
Cc1cc(C(=O)COC(=O)c2ccccc2NCCO)c(C)n1CC1CCCO1 (centres undefined) | -25.7% | -19.9% | 2.9% | 14.4%
O=C1C=CC(O)C2(CO)OC12 (centres undefined) | 28.2µM* | / | -7.8% | 8.6%
O=C(CN(Cc1ccco1)Cc1cccs1)N1CCN(S(=O)(=O)c2cccc(F)c2)CC1 | -10.9% | 39.8µM* | 4.7% | -12.3%
COc1ccc(C(=O)C(CN2CCOCC2)c2ccccc2)cc1 (centres undefined) | 11.2µM* | -25.1% | -0.4% | -20.7%
CCn1c(=O)n(CC)c2cc(N3CCCC3)c(NC(=O)Nc3cc(C)cc(C)c3)cc21 | -5.5% | -10.1% | 0.5% | /
CCOC(=O)C1CCN(C(c2cccc(F)c2)c2c(O)cc(C)n(CCOC)c2=O)CC1 (centres undefined) | -19.5% | 17.8µM* | 2.7% | /
C=CC1=C(C(=O)O)N2C(=O)C(NC(=O)Cc3ccccc3)C2SC1 (centres undefined) | / | 10µM* | 5.4% | 9.1%
O=C(NC1(C(F)(F)F)NC(=O)N(Cc2ccco2)C1=O)c1cccs1 (centres undefined) | -17.7% | 35.5µM* | 0.6% | 0.1%
Cc1ccc(C)c(N2CCN(C(=O)C3CCC(CNS(=O)(=O)c4ccc(Br)s4)CC3)CC2)c1 (centres undefined) | ? | 8.0% | 1.8% | /
O=C(COC(=O)CNC(=O)c1ccco1)Nc1ncc(Cl)cc1Cl | -1.7% | 39.8µM* | -10.2% | 19.9%
C=C1CC(COc2cc(=O)oc3ccccc23)(c2ccccc2)OC1=O (centres undefined) | 14.1µM* | / | -5.4% | -23.0%
CCCOc1ccc(N2C(=O)CC(N3CCN(c4ccccc4F)CC3)C2=O)cc1 (centres undefined) | / | -34.4% | 1.7% | -16.0%
COc1ccccc1CN1CCNC(=O)C1=O | -20.5% | -5.8% | 1.1% | /
CCOC(=O)[C@]12Cc3cc(Cl)ccc3[C@H]1N(C1CCCCC1)C(=O)c1ccccc12 | 4.47µM* | / | -9.3% | ?
S=c1[nH]nc(COc2ccccc2)n1/N=C/C(Cl)=C/c1ccccc1 | 35.5µM* | 7.5% | -26.0% | -18.3%
COc1ccccc1NC(=O)Cn1c(=O)oc2cc(S(=O)(=O)NCc3ccccc3)ccc21 | 12.0% | 5.3% | 1.0% | /
Cc1cc(S(=O)(=O)N2CCCC(N(C)CCc3ccccn3)C2)c(C)cc1Cl (centres undefined) | ? | 44.7µM* | -10.5% | -12.3%
CCCCOc1ccc(C(=O)Nc2ccc3c(c2)N(C(C)=O)CCC3)cc1 | 3.16µM* | -6.6% | -7.5% | /
Oc1cccc(C2c3[nH]c4ccccc4c3CCN2Cc2ccc3c(c2)CCO3)c1 (centres undefined) | -26.1% | -2.0%[57.1 µM] | -0.1% | -18.4%
CCCCCCOc1ccc(N2C(=O)CC(N3CCC(C(=O)OCC)CC3)C2=O)cc1 (centres undefined) | / | 3.7% | -4.0% | 4.8%
Cc1ccc(-c2cc(C(=O)N(Cc3ccccc3)Cc3ccco3)no2)cc1F | -13.7% | 5.9% | -7.7% | /
O=C(N/N=C\c1ccco1)c1cncc(Br)c1 | / | 0.4% | / | /
Cc1cccc(NC(=O)c2cccc(S(=O)(=O)Nc3c(C)n(C)n(-c4ccccc4)c3=O)c2)c1 | -2.3% | / | 1.2% | -4.2%
COc1ccc(N2CCN(CCCNC(=O)C3CCC(CNc4nc(=S)[nH]c5ccccc45)CC3)CC2)cc1 (centres undefined) | ? | 2.2% | -1.4% | -16.1%
O=C(N/N=C/C=C\c1ccco1)c1cccnc1 | 22.6% | 25.1µM* | -11.5% | 2.4%
SMILES | FMDV antiviral | Sm TGR inh | Tb PYK inh | RE007 growth inh
Cc1[nH]c2ccccc2c1C(C#N)(C#N)C1C(=O)c2ccccc2C1=O | -17.6% | 44.7µM* | 1.6% | -19.2%
O=C(C(Cc1ccccc1)N1C(=O)C2C3C=CC(C3)C2C1=O)N1CCCCCC1 (centres undefined) | -6.5% | 79.4µM* | 0.6% | 2.1%
O=c1oc2cc([N+](=O)[O-])ccc2nc1/C=C(O)/C=C/c1ccccc1 | / | 35.5µM* | / | /
COc1ccc(CN2C[C@H](Sc3nc4ccccc4[nH]3)C[C@H]2C(=O)N(C)C)c2ccccc12 | 0.9% | / | / | /
CCOc1ccccc1NC(=O)N1CCC(NC(=O)c2cccc(C)c2)CC1 | -16.0% | 25.1µM* | -1.5% | 9.8%
Cc1ccc(CC(=O)Nc2c(C(=O)N3CCN(c4ccccc4F)CC3)oc3ccccc23)cc1 | 25.2% | 44.7µM* | -0.3% | /
CC(=O)c1ccc(S(=O)(=O)N(C)C(C)CCc2ccco2)cc1 (centres undefined) | -3.3% | 39.8µM* | -10.7% | -6.4%
Cc1cccc(C)c1NC(=O)c1ccc([N+](=O)[O-])s1 | -19.3% | -9.5% | -23.6% | -7.0%
O=c1c2ccccc2sn1-c1ccccc1 | ? | 5.5% | ? | 8.91µM*
CC(C)COc1ccc(/C(O)=C2/C(=O)C(=O)N(CCN(C)C)C2c2ccncc2)cc1 (centres undefined) | -5.0% | -25.0% | 0.8% | 6.1%
COc1ccc(NC(=O)Cn2c(=O)oc3cc(S(=O)(=O)N4CCCCCC4)ccc32)cc1OC | -26.6% | 6.4% | -3.0% | /
COc1ccc(N2C(=O)CC(Sc3nnnn3-c3ccc(F)cc3)C2=O)cc1 (centres undefined) | -10.6% | / | -28.3% | 15.8µM*
COc1ccc(/C=N/NC(=O)c2ccoc2C)cc1COc1ccc(Cl)cc1 | 22.4µM* | 8.0% | 0.2% | -26.8%
CCC1=NNc2cccc3c(OC)ccc1c23 | / | 10µM* | / | /
COc1ccccc1Cc1c(-c2ccco2)nc2c(C)cc(Br)cn12 | 14.1µM* | / | ? | ?
COc1ccc(Cn2ccc3nc(C)c(C(=O)Nc4ccc(OC(F)(F)F)cc4)cc3c2=O)cc1 | -28.1% | 1.2% | 1.1% | /
Nc1cccc2c1C(=O)N(C(=O)/C=C/c1cccc(F)c1)C2=O | ? | 6.31µM* | -9.7% | ?
Cc1cc(-c2ccccc2)[nH]c(=O)c1C#N | 4.3% | -2.2% | 4.0% | 5.4%
CS(=O)(=O)c1ccc(C(=O)OCC(=O)Nc2cccnc2Cl)cc1[N+](=O)[O-] | ? | / | 3.7% | -3.4%
CC(=O)N1CCc2c(sc(NC(=O)C3CC3)c2-c2nc3ccccc3s2)C1 | 25.1µM* | -18.7% | -5.1% | -13.9%
CC(C)(C)c1ccc(S(=O)(=O)N[C@H]2CC[C@@H](n3cc(C(=O)N4CCCC4)nn3)CC2)cc1 | -20.1% | / | / | /
COc1cccc(-c2csc(NC3OC(=O)c4c3ccc(OC)c4OC)n2)c1 (centres undefined) | 8.6% | 39.8µM* | -4.8% | -6.1%
CCC(OCC(O)CN1CCN(CCN2C(=O)c3cccc4cccc(c34)C2=O)CC1)c1ccccc1 (centres undefined) | 28.2µM* | -8.8% | -5.2% | 2.2%
COc1ccc(C(C)=O)cc1COC(=O)[C@H](Cc1ccccc1)NC(=O)c1ccco1 | -5.9% | / | 1.3% | -4.4%
COc1ccccc1CN1C(=O)CN(C2CCCCCC2)C(=O)C1c1ccc(C)cc1 (centres undefined) | -18.3% | 14.3% | -4.3% | /
O=C(/C=C/Nc1ccccc1Br)c1ccccn1 | 2.24µM* | 0.2% | ? | -24.9%
O=C(CC1(c2cccc(F)c2)CC(=O)N(Cc2cccnc2)C1=O)N1CCCCCCC1 (centres undefined) | 1.1% | / | / | /
CCOC(=O)c1cnc(SCC(=O)Nc2cc(OC)ccc2OC)nc1N | 14.1µM* | 0.1% | 10.3% | 5.9%
